# Measured values reported in PubChem BioAssay AID1159580 (chemical genetic matrix, 2015).
# Among all 5,500 compounds or so, about 2,000 (36%) were called active. Inconclusive results (about 18%) are left out. This is one part of the list. Values without a mark were called inactive. Cut-off read from the data, not from the text of the source: active = normalized growth mostly below about 0.91 (no sharp cut-off); inconclusive = no clear call, values can overlap the other calls; inactive = mostly above about 0.92.
# Experiment: chemical genetic growth profiling, strain panel (AID 1159580);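 note: tested at 20 µM; growth read once vehicle control cultures reached saturation at 30 °C; 1 = growth at the plate median or of vehicle wells; lower values mean less growth of the strain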
# Conditions: S. cerevisiae deletion strains, growth OD
# [1] = locus YAL021C, strain ccr4, active compounds read low
# [2] = locus YAL026C, strain drs2, active compounds read low
# [3] = locus YAL030W, strain snc1, active compounds read low
# [4] = locus YBL061C, strain skt5, active compounds read low
# [5] = locus YBR009C, strain hhf1, active compounds read low
# [6] = locus YBR023C, strain chs3, active compounds read low
# [7] = locus YBR171W, strain sec66, active compounds read low
# [8] = locus YBR231C, strain swc5, active compounds read low
# [9] = locus YBR279W, strain paf1, active compounds read low
# [10] = locus YCL011C, strain gbp2, active compounds read low
# [11] = locus YCL016C, strain dcc1, active compounds read low
# [12] = locus YCL061C, strain MRC1, active compounds read low
# [13] = locus YCL069W, strain vba3, active compounds read low
# [14] = locus YCR088W, strain abp1, active compounds read low
# [15] = locus YDL005C, strain med2, active compounds read low
# [16] = locus YDL040C, strain nat1, active compounds read low
# [17] = locus YDR001C, strain nth1, active compounds read low
# [18] = locus YDR069C, strain doa4, active compounds read low
# [19] = locus YDR137W, strain rgp1, active compounds read low
# [20] = locus YDR159W, strain sac3, active compounds read low
# [21] = locus YDR297W, strain sur2, active compounds read low
# [22] = locus YDR334W, strain swr1, active compounds read low
# [23] = locus YDR335W, strain msn5, active compounds read low
# [24] = locus YDR392W, strain spt3, active compounds read low
# [25] = locus YEL003W, strain gim4, active compounds read low
# [26] = locus YEL037C, strain rad23, active compounds read low
# [27] = locus YEL061C, strain CIN8 (second series), active compounds read low
# [28] = locus YER015W, strain faa2, active compounds read low
# [29] = locus YER016W, strain bim1, active compounds read low
# [30] = locus YER111C, strain swi4, active compounds read low
# [31] = locus YER155C, strain BEM2 (second series), active compounds read low
# [32] = locus YFR010W, strain ubp6, active compounds read low
# [33] = locus YGL167C, strain pmr1, active compounds read low
# [34] = locus YGL173C, strain kem1, active compounds read low
# [35] = locus YGL227W, strain vid30, active compounds read low
# [36] = locus YGL240W, strain doc1, active compounds read low
# [37] = locus YGL253W, strain hxk2, active compounds read low
# [38] = locus YHR013C, strain ard1, active compounds read low
# [39] = locus YHR027C, strain rpn1, active compounds read low
# [40] = locus YHR030C, strain SLT2, active compounds read low
# [41] = locus YHR079C, strain IRE1, active compounds read low
# [42] = locus YHR142W, strain chs7, active compounds read low
# [43] = locus YJL092W, strain hpr5, active compounds read low
# [44] = locus YJL095W, strain BCK1 (second series), active compounds read low
# [45] = locus YJL095W, strain BCK1, active compounds read low
# [46] = locus YJL115W, strain asf1, active compounds read low
# [47] = locus YJL129C, strain trk1, active compounds read low
# [48] = locus YJL154C, strain vps35, active compounds read low
# [49] = locus YJL164C, strain tpk1, active compounds read low
# [50] = locus YJL166W, strain qcr8, active compounds read low
# [51] = locus YJL187C, strain SWE1, active compounds read low
# [52] = locus YJR066W, strain TOR1, active compounds read low
# [53] = locus YKL160W, strain elf1, active compounds read low
# [54] = locus YKR026C, strain gcn3, active compounds read low
# [55] = locus YKR091W, strain srl3, active compounds read low
# [56] = locus YLL001W, strain dnm1, active compounds read low
# [57] = locus YLL026W, active compounds read low
# [58] = locus YLL041C, strain sdh2, active compounds read low
# [59] = locus YLR027C, strain aat2, active compounds read low
# [60] = locus YLR113W, strain HOG1, active compounds read low
# [61] = locus YLR221C, strain rsa3, active compounds read low
# [62] = locus YLR258W, strain gsy2, active compounds read low
# [63] = locus YLR262C, strain YPT6 (second series), active compounds read low
# [64] = locus YLR320W, strain mms22, active compounds read low
# [65] = locus YLR342W, strain FKS1, active compounds read low
# [66] = locus YLR357W, strain rsc2, active compounds read low
# [67] = locus YLR370C, strain arc18, active compounds read low
# [68] = locus YLR384C, strain iki3, active compounds read low
# [69] = locus YML120C, strain ndi1, active compounds read low
# [70] = locus YMR058W, strain fet3, active compounds read low
# [71] = locus YMR125W, strain sto1, active compounds read low
# [72] = locus YMR129W, active compounds read low
# [73] = locus YMR205C, strain PFK2, active compounds read low
# [74] = locus YMR231W, strain pep5, active compounds read low
# [75] = locus YNL071W, strain lat1, active compounds read low
# [76] = locus YNL183C, strain NPR1, active compounds read low
# [77] = locus YNL209W, strain ssb2, active compounds read low
# [78] = locus YNL248C, strain rpa49, active compounds read low
# [79] = locus YNL322C, strain KRE1 (second series), active compounds read low
# [80] = locus YNR049C, strain mso1, active compounds read low
# [81] = locus YOR001W, strain rrp6, active compounds read low
# [82] = locus YOR070C, strain gyp1, active compounds read low
# [83] = locus YOR080W, strain dia2, active compounds read low
# [84] = locus YOR083W, strain WHI5, active compounds read low
# [85] = locus YOR106W, strain vam3, active compounds read low
# [86] = locus YOR231W, strain MKK1, active compounds read low
# [87] = locus YOR265W, strain rbl2, active compounds read low
# [88] = locus YOR270C, strain vph1, active compounds read low
# [89] = locus YOR290C, strain snf2, active compounds read low
# [90] = locus YPL051W, strain arl3, active compounds read low
# [91] = locus YPL078C, strain atp4, active compounds read low
# [92] = locus YPL106C, strain sse1, active compounds read low
# [93] = locus YPL240C, strain hsp82, active compounds read low
# [94] = locus YPL256C, strain CLN2, active compounds read low
smiles,measurement,setting,value
C=C(C)C1CC=C(CO)CC1 (configuration not stated),normalized growth,[1],0.983
same,normalized growth,[2],0.978
same,normalized growth,[3],0.973
same,normalized growth,[4],0.991
same,normalized growth,[5],0.994
same,normalized growth,[6],0.981
same,normalized growth,[7],0.95
same,normalized growth,[8],0.975
same,normalized growth,[9],0.983
same,normalized growth,[10],0.963
same,normalized growth,[11],0.983
same,normalized growth,[12],0.978
same,normalized growth,[13],0.948
same,normalized growth,[14],0.963
same,normalized growth,[15],0.961
same,normalized growth,[16],0.959
same,normalized growth,[17],0.963
same,normalized growth,[18],0.978
same,normalized growth,[19],0.941
same,normalized growth,[20],0.943
same,normalized growth,"locus YDR195W, strain ref2",0.809 (active)
same,normalized growth,[21],0.975
same,normalized growth,[22],0.938
same,normalized growth,[23],0.965
same,normalized growth,[24],0.844
same,normalized growth,[25],0.976
same,normalized growth,[26],0.955
same,normalized growth,[27],0.946
same,normalized growth,[28],0.976
same,normalized growth,[29],0.969
same,normalized growth,[30],0.963
same,normalized growth,[31],0.793 (active)
same,normalized growth,[32],0.98
same,normalized growth,[33],0.96
same,normalized growth,[34],0.955
same,normalized growth,[35],0.965
same,normalized growth,[36],0.954
same,normalized growth,[37],0.983
same,normalized growth,[38],0.982
same,normalized growth,[39],0.976
same,normalized growth,[40],1.06
same,normalized growth,[41],1.05
same,normalized growth,[42],0.995
same,normalized growth,[43],0.938
same,normalized growth,[44],0.97
same,normalized growth,[45],1.02
same,normalized growth,[46],0.953
same,normalized growth,[47],0.923
same,normalized growth,[48],0.962
same,normalized growth,[49],0.987
same,normalized growth,[50],0.972
same,normalized growth,[51],0.968
same,normalized growth,[52],0.997
same,normalized growth,[53],0.978
same,normalized growth,[54],0.972
same,normalized growth,[55],0.953
same,normalized growth,[56],0.988
same,normalized growth,[57],0.976
same,normalized growth,[58],0.971
same,normalized growth,[59],0.993
same,normalized growth,[60],1.01
same,normalized growth,[61],1.01
same,normalized growth,[62],0.979
same,normalized growth,[63],0.954
same,normalized growth,[64],0.983
same,normalized growth,[65],0.967
same,normalized growth,[66],0.92
same,normalized growth,[67],0.938
same,normalized growth,[68],0.958
same,normalized growth,[69],0.974
same,normalized growth,[70],0.968
same,normalized growth,[71],0.931
same,normalized growth,[72],0.955
same,normalized growth,[73],0.956
same,normalized growth,[74],0.971
same,normalized growth,[75],0.953
same,normalized growth,[76],0.947
same,normalized growth,[77],0.968
same,normalized growth,[78],0.932
same,normalized growth,[79],0.948
same,normalized growth,[80],0.951
same,normalized growth,[81],0.969
same,normalized growth,[82],0.97
same,normalized growth,[83],0.951
same,normalized growth,[84],0.994
same,normalized growth,[85],0.989
same,normalized growth,[86],1.05
same,normalized growth,[87],0.968
same,normalized growth,[88],0.949
same,normalized growth,[89],0.96
same,normalized growth,[90],0.99
same,normalized growth,[91],0.979
same,normalized growth,[92],0.945
same,normalized growth,[93],0.959
same,normalized growth,[94],1.04
O=C(O)C1=CCNCC1,normalized growth,"locus YAL013W, strain DEP1, active compounds read low",0.953
same,normalized growth,[1],0.979
same,normalized growth,[2],1.02
same,normalized growth,[3],1.02
same,normalized growth,[4],1.01
same,normalized growth,[5],1.03
same,normalized growth,[6],1.01
same,normalized growth,[7],1.01
same,normalized growth,[8],1.05
same,normalized growth,[9],1.01
same,normalized growth,[10],1.01
same,normalized growth,[11],1.02
same,normalized growth,"locus YCL061C, strain MRC1 (second series), active compounds read low",0.984
same,normalized growth,[12],1.02
same,normalized growth,[13],1.01
same,normalized growth,[14],1.02
same,normalized growth,[15],1.01
same,normalized growth,[16],1
same,normalized growth,[17],1.01
same,normalized growth,[18],1.03
same,normalized growth,[19],0.985
same,normalized growth,"locus YDR150W, strain NUM1, active compounds read low",0.991
same,normalized growth,[20],1.02
same,normalized growth,"locus YDR195W, strain ref2",0.996
same,normalized growth,[21],1.01
same,normalized growth,[22],1.02
same,normalized growth,[23],1.02
same,normalized growth,"locus YDR363W, strain ESC2, active compounds read low",0.979
same,normalized growth,[24],0.98
same,normalized growth,[25],1.02
same,normalized growth,[26],1.01
same,normalized growth,[27],1.01
same,normalized growth,"locus YER002W, strain NOP16, active compounds read low",0.993
same,normalized growth,[28],1.02
same,normalized growth,[29],1.02
same,normalized growth,[30],1.01
same,normalized growth,[31],1.05
same,normalized growth,[32],1.02
same,normalized growth,[33],1.02
same,normalized growth,[34],1.01
same,normalized growth,[35],1.01
same,normalized growth,[36],1.03
same,normalized growth,[37],1.01
same,normalized growth,[38],1.02
same,normalized growth,[39],1.02
same,normalized growth,[40],1.04
same,normalized growth,[41],1.05
same,normalized growth,[42],0.988
same,normalized growth,[43],1.01
same,normalized growth,[44],1.02
same,normalized growth,[45],1.03
same,normalized growth,[46],1.02
same,normalized growth,[47],1.01
same,normalized growth,[48],1.01
same,normalized growth,[49],1.01
same,normalized growth,[50],1.01
same,normalized growth,[51],1.01
same,normalized growth,[52],0.961
same,normalized growth,"locus YJR075W, strain HOC1, active compounds read low",0.978
same,normalized growth,[53],0.99
same,normalized growth,[54],1.02
same,normalized growth,[55],1.01
same,normalized growth,[56],1.01
same,normalized growth,[57],1.01
same,normalized growth,[58],1.01
same,normalized growth,[59],1.01
same,normalized growth,[60],1.06
same,normalized growth,[61],1.02
same,normalized growth,[62],1.04
same,normalized growth,[63],1.01
same,normalized growth,[64],1.03
same,normalized growth,[65],1.03
same,normalized growth,[66],1.03
same,normalized growth,[67],1.02
same,normalized growth,[68],1.01
same,normalized growth,[69],1.01
same,normalized growth,[70],1.02
same,normalized growth,[71],1.02
same,normalized growth,[72],1.01
same,normalized growth,[73],1.03
same,normalized growth,[74],1.01
same,normalized growth,[75],1.02
same,normalized growth,"locus YNL128W, strain TEP1, active compounds read low",0.982
same,normalized growth,"locus YNL153C, strain GIM3, active compounds read low",0.965
same,normalized growth,"locus YNL175C, strain NOP13, active compounds read low",0.994
same,normalized growth,[76],0.958
same,normalized growth,[77],1.01
same,normalized growth,"locus YNL224C, strain SQS1, active compounds read low",0.982
same,normalized growth,[78],0.98
same,normalized growth,[79],1.01
same,normalized growth,"locus YNL322C, strain KRE1, active compounds read low",0.991
same,normalized growth,[80],1.02
same,normalized growth,[81],1
same,normalized growth,[82],1.02
same,normalized growth,[83],1.03
same,normalized growth,[84],0.982
same,normalized growth,[85],0.986
same,normalized growth,[86],1.04
same,normalized growth,[87],1.01
same,normalized growth,[88],1.02
same,normalized growth,[89],1.01
same,normalized growth,[90],1.01
same,normalized growth,"locus YPL055C, strain LGE1, active compounds read low",0.974
same,normalized growth,[91],0.991
same,normalized growth,[92],1.02
same,normalized growth,[93],1
same,normalized growth,[94],1.05
